Over roughly 8,300 sequences, “log2 fold change of degron read counts, EGFP-low vs EGFP+ sorted cells (limma voom), compound-induced degradation” has its median near -1.1; the highest 2% begin near 3.2. This is one part of a sample in which the highest values are shown more often than they occur.
T1: CRBN, Q96SW2
T1 chain: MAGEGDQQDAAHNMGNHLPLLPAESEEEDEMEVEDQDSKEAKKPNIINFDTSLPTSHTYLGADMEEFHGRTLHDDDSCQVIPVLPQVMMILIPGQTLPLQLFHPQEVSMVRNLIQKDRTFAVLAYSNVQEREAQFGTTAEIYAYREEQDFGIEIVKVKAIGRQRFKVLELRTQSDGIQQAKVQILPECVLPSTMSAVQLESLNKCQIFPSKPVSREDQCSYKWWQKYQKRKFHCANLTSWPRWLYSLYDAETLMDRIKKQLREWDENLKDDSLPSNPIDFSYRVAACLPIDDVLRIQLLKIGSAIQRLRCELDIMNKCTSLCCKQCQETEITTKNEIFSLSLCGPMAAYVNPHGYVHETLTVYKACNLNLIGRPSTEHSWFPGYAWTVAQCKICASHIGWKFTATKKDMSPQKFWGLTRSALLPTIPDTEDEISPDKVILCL


Target: T1, CRBN, Q96SW2
Assay: log2 fold change of degron read counts, EGFP-low vs EGFP+ sorted cells (limma voom), compound-induced degradation; higher = more compound-induced degradation of the degron-EGFP fusion; degrons are variants of IKZF1/3 zinc finger 2; compound dose not given here
Conditions: Jurkat, 18 h
[1] = compound: compound 19 (5-tert-butyl-thalidomide)
[2] = compound: compound 22 (5-morpholino-thalidomide)
[3] = compound: compound 33 (diphenyl IMiD analogue)
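Note: pooled lentiviral library of zinc finger degron-EGFP fusions in mCherry-positive Jurkat cells, FACS-sorted after compound exposure, with degron abundance counted by next-generation sequencing.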

Sequence	log2 fold change of degron read counts [1]	log2 fold change of degron read counts [2]	log2 fold change of degron read counts [3]	log2 fold change of degron read counts (compound: thalidomide)
FGCDVCGALFTQKGNLLRHIKL [46F_47G_49D_50V_52G_53A_54L_55F_67L_, Q9UKT9]	-0.285	-1.26	0.277	-1.67
FLCNQCGRHFTQKGNLLRHIKL [46F_47L_49N_50Q_52G_53R_54H_55F_67L_, Q9UKT9]	-2.4	-2.59	-2.64	-2
FSCNVCGAYFTQKGNLLRHIKL [46F_47S_49N_50V_52G_53A_54Y_55F_67L_, Q9UKT9]	-0.837	-0.921	0.627	-0.674
FACNQCGRGFTQKGNLLRHIKL [46F_47A_49N_50Q_52G_53R_54G_55F_67L_, Q9UKT9]	-2.53	-2.62	-2.49	-2.4
FECNQCGATFTQKGNLLRHIKL [46F_47E_49N_50Q_52G_53A_54T_55F_67L_, Q9UKT9]	-2.51	-3.02	-2.92	-1.69
FICDQCGARFTQKGNLLRHIKL [46F_47I_49D_50Q_52G_53A_54R_55F_67L_, Q9UKT9]	-2.79	-0.912	-0.818	-1.23
FSCPICGAWFTQKGNLLRHIKL [46F_47S_49P_50I_52G_53A_54W_55F_67L_, Q9UKT9]	0.603	-0.272	0.788	-0.152
FVCNQCGADFTQKGNLLRHIKL [46F_47V_49N_50Q_52G_53A_54D_55F_67L_, Q9UKT9]	-3.46	-3.35	-3.82	-2.79
FRCEICGRRFTQKGNLLRHIKL [46F_47R_49E_50I_52G_53R_54R_55F_67L_, Q9UKT9]	-2.67	-2.2	-1.21	-0.634
FSCDQCGAEFTQKGNLLRHIKL [46F_47S_49D_50Q_52G_53A_54E_55F_67L_, Q9UKT9]	-2.57	-3.41	-1.87	-2.94
FCCPICGRCFTQKGNLLRHIKL [46F_47C_49P_50I_52G_53R_54C_55F_67L_, Q9UKT9]	-0.609	-0.825	0.868	0.188
FVCEICGRPFTQKGNLLRHIKL [46F_47V_49E_50I_52G_53R_54P_55F_67L_, Q9UKT9]	-1.68	-0.932	-1.28	-0.0354
LCCPICGFKCTQKGNLLRHIKL [46L_47C_49P_50I_52G_53F_54K_55C_67L_, Q9UKT9]	1.84	1.91	0.929	2.55
FECEICGAKFTQKGNLLRHIKL [46F_47E_49E_50I_52G_53A_54K_55F_67L_, Q9UKT9]	0.521	-1.41	-0.834	2.62
FSCEICGAKFTQKGNLLRHIKL [46F_47S_49E_50I_52G_53A_54K_55F_67L_, Q9UKT9]	3.23	1.96	-0.76	1.76
FKCEICGAKFTQKGNLLRHIKL [46F_47K_49E_50I_52G_53A_54K_55F_67L_, Q9UKT9]	-1.09	-3.1	-3.06	-1.37
FNCEICGAKFTQKGNLLRHIKL [46F_47N_49E_50I_52G_53A_54K_55F_67L_, Q9UKT9]	2.53	0.377	-1.68	0.453
FFCEICGAKFTQKGNLLRHIKL [46F_47F_49E_50I_52G_53A_54K_55F_67L_, Q9UKT9]	3.78	3.65	1.37	1.7
FLCEICGAKFTQKGNLLRHIKL [46F_47L_49E_50I_52G_53A_54K_55F_67L_, Q9UKT9]	0.834	-0.868	-0.0729	2.07
FYCEICGAKFTQKGNLLRHIKL [46F_47Y_49E_50I_52G_53A_54K_55F_67L_, Q9UKT9]	3.9	3.84	1.98	1.59
FQCEICGAKFTQKGNLLRHIKL [46F_47Q_49E_50I_52G_53A_54K_55F_67L_, Q9UKT9]	0.93	2.95	0.278	3.46
FDCEICGAKFTQKGNLLRHIKL [46F_47D_49E_50I_52G_53A_54K_55F_67L_, Q9UKT9]	2.14	0.278	-2.01	1.01
FHCEICGAKFTQKGNLLRHIKL [46F_47H_49E_50I_52G_53A_54K_55F_67L_, Q9UKT9]	2.99	2.33	-0.357	0.544
FCCEICGAKFTQKGNLLRHIKL [46F_47C_49E_50I_52G_53A_54K_55F_67L_, Q9UKT9]	3.35	2.52	0.0496	2.53
FACNICGACFTQKGNLLRHIKL [46F_47A_49N_50I_52G_53A_54C_55F_67L_, Q9UKT9]	2.13	1.95	0.735	-0.49
FKCEICGRRFTQKGNLLRHIKL [46F_47K_49E_50I_52G_53R_54R_55F_67L_, Q9UKT9]	-2.87	-3.55	-3	-1.89
FDCSVCGHIFTQKGNLLRHIKL [46F_47D_49S_50V_52G_53H_54I_55F_67L_, Q9UKT9]	-1.69	-1.84	-1.76	-1.28
FMCPICGAWFTQKGNLLRHIKL [46F_47M_49P_50I_52G_53A_54W_55F_67L_, Q9UKT9]	-1.26	-0.611	1.3	-0.221
